The record followed here is PubChem BioAssay (NCATS).

Test [1] can be described thus: Cytotoxicity counterscreen for NFkB agonists and antagonists (AID 624476). Further: potency means the concentration at half of the fitted maximal effect. The following applies: NFkB reporter cell line viability counterscreen; series mostly up to 46.1 µM.
A short description of test [2]: qHTS Assay for Identification of Small Molecule Agonists for NFkB Signaling Pathway. (AID 624478).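 Further: compounds tested together with TNF alpha at its EC50 of 10 pM; 0% is about no effect.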 The following applies: NFkB pathway reporter cell assay, agonist mode, cells co-stimulated with 10 pM TNF alpha; series mostly up to 46.1 µM. The method in brief:
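Cells carrying an NFkB response element-driven beta-lactamase gene are co-treated with compound and 10 pM TNF alpha for 5 h, and reporter activity is then read as 460 and 530 nm fluorescence.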

Test [3] in a line: qHTS Assay for Identification of Small Molecule Antagonists for NFkB Signaling Pathway. (AID 624479; calls by dose curve; further: potency means the concentration at half of the fitted maximal effect). The note with it: NFkB pathway reporter cell assay, antagonist mode; series mostly up to 38.3 µM. (In general: qHTS replaces the single test concentration by a dilution series.)
Test [4] in a line: Cell Proliferation Assay against the HBL1 Cell Line (AID 651646).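 Further: cells exposed to compound for 48 h before reading.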 The following applies: HBL1 DLBCL cells; at 46.1 µM (top of the series). The method in brief: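 HBL1 ABC DLBCL cells, 500/well in RPMI with 5% FBS, treated for 48 h at 37C. Viability read by CellTiter-Glo luminescence, normalized to DMSO as 100% and 9.2 uM bortezomib as 0%.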
Test [5] can be described thus: Cell Proliferation Assay against the TMD8 Cell Line (Caspase readout at 16 hrs) (AID 651712). Further: potency means the concentration at half of the fitted maximal effect. The following applies: TMD8 lymphoma cells, caspase activation luminescence; series mostly up to 46.1 µM. The method in brief:
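TMD8 cells in RPMI with 5% FBS were treated with compound for 16 h at 37 C, then caspase 3/7 activation was read by Caspase-Glo luminescence. Percent activity was scaled to DMSO (0%) and 9.2 uM bortezomib final (100%).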

Test [6] in a line: Cell Proliferation Assay against the TMD8 Cell Line (Caspase readout at 8 hrs) (AID 651713). Further: potency means the concentration at half of the fitted maximal effect. The note with it: TMD8 lymphoma cells, caspase activation luminescence; series mostly up to 46.1 µM. The method in brief: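 Percent activity derived from Caspase-Glo signal, DMSO set to 0% and bortezomib (9.2 uM final) to 100%. TMD8 cells were exposed to compound for 8 h in RPMI with 5% FBS.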

The nature of test [7]: Cell Proliferation Assay against the TMD8 Cell Line (AID 651645).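 Further: cells exposed to compound for 48 h before reading.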 The following applies: TMD8 DLBCL cell line proliferation/viability; at 46.1 µM (top of the series). The method in brief: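 Seed log-phase TMD8 cells in RPMI containing 5% FBS, add compounds at once, incubate 48 hours at 37C. Equilibrate to room temperature, add CellTiter-Glo, read luminescence after 15 minutes and express relative to DMSO and bortezomib controls.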

Records with an inconclusive call do not appear. The source made the active and inactive calls. Unless noted, the call rests on the fitted dose curve; in most records, active means well fitted curve in the direction sought with a large enough effect; inconclusive means small, poorly fitted or top-dose-only effect, or another doubt; inactive means no such curve, though single readings can be large; an effect the other way counts as inactive or inconclusive.

In the case of `C#Cc1cccc(Nc2ncnc3cc(OC)c(OCCCCCCC(=O)NO)cc23)c1`, the Potency in test [1] is 2.64 µM (active); in test [3], 16.8 µM (active); in test [5], 0.148 µM (active). Besides, the outcome in test [2] was inactive. Moreover, the viability, percent of control in test [4] was 1.91%.

Consider `Cc1ccc(C(=O)Nc2cccc(C(F)(F)F)c2)cc1-c1ccc2nc(NCCN3CCOCC3)ncc2c1`, for which the Potency in test [1] was 20.9 µM (active); in test [3], 4.73 µM (active); in test [6], 20.9 µM (active). Also, the call in test [2] was inactive. In test [4], the viability, percent of control is 0.88%.

As for `Nc1nc(-c2nn(Cc3ccccc3F)c3ncccc23)nc(N)c1N1CCOCC1`, the Potency result in test [1], in test [3], in test [5] and in test [6] was “inactive” each time. In test [2], the call was inactive.

Turning to `Nc1cc(C(F)(F)F)c(-c2cc(N3CCOCC3)nc(N3CCOCC3)n2)cn1`, the Potency was 0.935 µM (active) in test [1], 2.09 µM (active) in test [5] and 20.9 µM (active) in test [6]. For the same molecule, the call in test [2] was inactive. Moreover, in test [3], the Potency result was “inactive”. For the same molecule, in test [4], the viability, percent of control is 16.8%.

Turning to `CC(C)c1ccccc1Cc1cc(C(=O)Nc2ccc(S(=O)(=O)c3ccccc3C(C)(C)C)cc2)c(O)c(O)c1O`, the Potency in test [1] was 14.8 µM (active); in test [3], 13.3 µM (active); in test [5] it was 6.62 µM (active). Further, the result in test [2] was inactive. In test [4], the viability, percent of control was determined as 21.6%.

Turning to `Nc1ccccc1NC(=O)c1ccc(CNc2nccc(-c3cccnc3)n2)cc1`, the results for the Potency in test [1], in test [3] and in test [5] were 14.8 µM (active), 0.15 µM (active) and 20.9 µM (active), respectively. In test [2], the molecule was classed as inactive. Also, in test [4], the viability, percent of control came out at 4.64%. Besides, the Potency entry in test [6] was “inactive”.

Regarding `COc1ccc(CC2SC(=O)NC2=O)cc1C(=O)NCc1ccc(C(F)(F)F)cc1` (stereo not drawn), the Potency entry in test [1], in test [3] and in test [6] was “inactive” each time. Also, the outcome in test [2] was inactive. Moreover, the viability, percent of control in test [4] worked out at 66%.

Consider `Cc1cccc(C=NNc2cc(N3CCOCC3)nc(OCCc3ccccn3)n2)c1`, for which the Potency result in test [1] is “inactive”. The call in test [2] was inactive. Further, in test [3], the Potency was 21.1 µM (active). Besides, the viability, percent of control in test [4] came out at 0.729%.

For the molecule `C[C@@]12O[C@@H](C[C@]1(O)CO)n1c3ccccc3c3c4c(c5c6ccccc6n2c5c31)CNC4=O`, in test [1], the Potency is 3.32 µM (active). Further, in test [2], the result was inactive. Also, in test [7], the viability (% of control) was 1.51%. Besides, the viability, percent of control in test [4] came out at 3.21%.

In the case of `CCC[C@H](NC(=O)C(C#N)=Cc1cccc(Br)n1)c1ccccc1`, the Potency in test [1] is 2.96 µM (active); in test [3] it was 2.11 µM (active); in test [6], 1.87 µM (active). Also, in test [2], the molecule was called inactive. In addition, the viability, percent of control in test [4] was 2.62%.

With `Cn1c2cc(S(C)=O)sc2c2cnn(Cc3cccc(N)c3)c(=O)c21` (stereo not drawn), the Potency entry in test [1], in test [5] and in test [6] was “inactive” each time. The call in test [2] was inactive. The Potency in test [3] was 16.8 µM (active). Besides, the viability, percent of control in test [4] stood at 93.3%.

With `C=CCn1c(=O)c2cnc(Nc3ccc(N4CCN(C)CC4)cc3)nc2n1-c1cccc(C(C)(C)O)n1`, the Potency in test [1] was 1.66 µM (active). Further, the call in test [2] was inactive. Moreover, the viability (% of control) in test [7] turned out to be 11.5%. In addition, the viability, percent of control in test [4] came out at 31.1%.

Consider `COc1cc2ncn(-c3cc(OCc4ccccc4C(F)(F)F)c(C(N)=O)s3)c2cc1OC`, for which the Potency result in test [1], in test [3] and in test [6] was “inactive” each time. In test [2], the call was inactive. Further, the viability (% of control) in test [7] was 37.6%. Also, the viability, percent of control in test [4] is 41.7%.

As to `CC(C)(C)c1cnc(CSc2cnc(NC(=O)C3CCNCC3)s2)o1`, the Potency is 0.166 µM (active) in test [1], 0.0473 µM (active) in test [3] and 0.0935 µM (active) in test [6]. Moreover, the molecule was called inactive in test [2]. Further, the viability (% of control) in test [7] is 3.42%. In addition, the viability, percent of control in test [4] stood at 36.4%.

With `CN(c1ncccc1CNc1nc(Nc2ccc3c(c2)CC(=O)N3)ncc1C(F)(F)F)S(C)(=O)=O`, the Potency was 10.5 µM (active) in test [1], 1.49 µM (active) in test [3] and 8.33 µM (active) in test [6]. Also, the molecule was called inactive in test [2]. The viability, percent of control in test [4] came out at 40.9%.

With `C[C@@H](Oc1cc(-c2cnn(C3CCNCC3)c2)cnc1N)c1c(Cl)ccc(F)c1Cl`, in test [1], the Potency result was “inactive”. In addition, the result in test [2] was inactive. The viability (% of control) in test [7] stood at 2.18%. For the same molecule, in test [4], the viability, percent of control was -0.628%. For the same molecule, in test [6], the Potency is 26.4 µM (active).

As for `C=C1C(=CC=C2CCCC3(C)[C@@H]([C@H](C)C=CC=CC(O)(CC)CC)CC[C@@H]23)C[C@@H](O)C[C@@H]1O` (stereo partly drawn), the figures for the Potency in test [1] and in test [3] were 23.5 µM (active) and 16.8 µM (active), respectively. In addition, the viability (% of control) in test [7] was determined as 3.4%. Moreover, the viability, percent of control in test [4] is 2.25%.

Consider `C1=CCOCc2cc(ccc2OCCN2CCCC2)Nc2nccc(n2)-c2cccc(c2)OCC1`, for which, in test [2], the call was inactive.

Take `CN1CCN(c2cc(C(=O)Nc3ccc4c(c3)-c3c(c(C(N)=O)nn3-c3ccc(F)cc3)CC4)c(Cl)cn2)CC1`: the Potency entry in test [1] was “inactive”. In addition, the molecule was called inactive in test [2]. In addition, in test [7], the viability (% of control) is 0.112%. Further, in test [4], the viability, percent of control is 0.345%. In addition, in test [6], the Potency is 33.2 µM (active).

Turning to `COCCn1c2c([n+](Cc3cnccn3)c1C)C(=O)c1ccccc1C2=O`, in test [1], the Potency is 0.0118 µM (active). Besides, the call in test [2] was inactive. Besides, the viability (% of control) in test [7] was 1.68%. Besides, the viability, percent of control in test [4] was 1.98%. Also, the Potency entry in test [5] is “inactive”.

Turning to `Cc1[nH]c2ccccc2c1CCNCc1ccc(C=CC(=O)NO)cc1`, the Potency in test [1] was 0.332 µM (active); in test [5], 0.0332 µM (active). Further, the molecule was called inactive in test [2]. The viability (% of control) in test [7] was 1.52%. In addition, the viability, percent of control in test [4] is -0.0299%.

For the molecule `Nc1nccc(Oc2ccc(NC(=O)c3c[nH]cc(-c4ccc(F)cc4)c3=O)cc2F)c1Cl`, the Potency in test [1] was 18.7 µM (active); in test [3], 5.95 µM (active). In addition, the viability (% of control) in test [7] turned out to be 4.79%. Besides, the viability, percent of control in test [4] is 14.4%. Also, the Potency result in test [5] and in test [6] was “inactive” in each case.

As for `COc1cc(OC2CCN(C)CC2)ccc1Nc1ncc2c(n1)n(C1CCCC1)c(=O)n2C`, the Potency result in test [1] was “inactive”. Also, the outcome in test [2] was inactive. The viability (% of control) in test [7] was determined as 56.7%. Moreover, the viability, percent of control in test [4] was 38.2%. Also, the Potency in test [6] was 10.5 µM (active).

On to `C[C@@H](Oc1cc(-n2cnc3ccc(CN4CCN(C)CC4)cc32)sc1C(N)=O)c1ccccc1C(F)(F)F`, for which the outcome in test [2] was inactive. The Potency result in test [3] was “inactive”. The viability (% of control) in test [7] was 2.56%. Further, in test [4], the viability, percent of control came to 3.16%. Besides, the Potency in test [6] was 23.5 µM (active).
